Shown are actives, neighbours in structure and some others; about 6.5% of the full set was active somewhere.
MARV entry inh – qHTS for inhibitors of binding or entry into cells for Marburg Virus | Marburg virus pseudotyped entry inhibition, cell reporter | Potency, µM (top dose mostly 37.8 µM), for the others: at the top dose activity change, negative = inhibition, usual class: inhibitors | 1.8% of 300,000 active; calls by dose curve; tested in HEK293 cells; note: potency is the fitted concentration of half-maximal effect
HCMV inh – qHTS Assay for inhibitors of the human cytomegalovirus (HCMV); HFF cells, HCMV-luciferase reporter, 72 h; hits give low values; activity change, negative = inhibition, % at 57.5 µM; 4.5% of 410,000 active; in the data active = activity change below about -60%; inconclusive = no clear call, values can overlap the other calls; inactive = above about -39%
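Screen run at 2 compound doses on HFFs infected with reporter HCMV, MOI 1 PFU/cell. Luciferase activity from cell lysates at 72 h post infection gave inhibition relative to buffer-only and Salinomycin wells.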
Vaccinia mCherry – qHTS for Stage-Specific Inhibitors of Vaccinia Orthopoxvirus: mCherry Reporter Primary qHTS | Vaccinia virus mCherry reporter infection, fluorescence | Potency, µM (titrated, usually from 36.5 µM), without a hit: at the highest dose activity change, negative = inhibition, hits mostly inhibitors | 0.63% of 310,000 active | AID 720579, 2013; calls by dose curve; tested in A549 cells; note: potency is the fitted concentration of half-maximal effect; nearly all actives have a fitted effect of over 35% in size
FMDV antiviral – High Throughput Screening for Foot and Mouth Disease Virus Antivirals. FMDV antiviral cell-based qHTS. Potency, µM (highest dose often 57.9 µM), inactives show at the top dose activity change, negative = inhibition, actives largely listed as inhibitors. 1.2% of 410,000 active; calls by dose curve; tested in HEK293T cells; note: read-out not given here; potency is the fitted concentration of half-maximal effect; nearly all actives have a fitted effect of over 45% in size
VACV Venus inh – qHTS for Stage-Specific Inhibitors of Vaccinia Orthopoxvirus: Venus Reporter Primary qHTS; Vaccinia virus Venus reporter expression, fluorescence; Potency, µM (series often up to 36.5 µM), for inactives: at the top dose activity change, negative = inhibition, usual class: inhibitors; 0.46% of 330,000 active; calls by dose curve; tested in A549 cells; note: potency is the fitted concentration of half-maximal effect; nearly all actives have a fitted effect of over 30% in size
LASV entry inh – qHTS for Inhibitors of binding or entry into cells for Lassa Virus; 1.2% of 300,000 active; Potency, µM (highest dose often 37.9 µM), inactives show at the top dose activity change, negative = inhibition, hits mostly inhibitors; Lassa virus pseudotype entry inhibition, cell reporter; AID 540256, 2011; calls by dose curve; tested in HEK293 cells; note: potency is the fitted concentration of half-maximal effect; nearly all actives have a fitted effect of over 50% in size
* = called active by the depositor; i = inactive; ? = inconclusive; · = no result given; ! = not confirmed by another sample; [ ] = dose if it differs, or a comment. % is set by controls: 0 for no effect and ±100 for the full control effect.

SMILES | MARV entry inh | HCMV inh | Vaccinia mCherry | FMDV antiviral | VACV Venus inh | LASV entry inh
CCOc1ccc(CCNC(=O)c2ccc3c(c2)N(Cc2ccccc2F)C(=O)c2ccccc2S3=O)cc1OCC (stereo not drawn) | ? | -7.1 | -20.1% | -22.6% | -20.0% | -16.1%[46.1 µM]
FC(F)Oc1ccc(NC(=S)NC23CC4CC(CC(C4)C2)C3)cc1 | -28.8%[46.1 µM] | -37.5 | -2.8% | ? | -22.4% | 2.51µM*
O=C(CCc1nc2ccccc2c(=O)[nH]1)N1CCN(C/C=C/c2ccccc2)CC1 | -19.2% | 13.3 | · | 20µM* | · | -0.2%
COCCCNCCCOc1ccc(Cl)cc1Br | 16.4µM* | -4.9 | · | -7.6% | · | -18.3%
CCCCCCC(=O)Nc1ccc(Cl)cn1 | 15.6% | -15.3 | · | 50.0% | · | 1.3%
CC1(C2CCN(Cc3c[nH]c4ccccc34)CC2)NC(=O)N(CCN2CCOCC2)C1=O (stereo not drawn) | · | · | -11.7% | -14.4% | -1.3% | ·
O=C(Cn1ncc2c3ccccc3n(Cc3cccc(Cl)c3)c2c1=O)Nc1ccc(F)cc1F | 0.3%[46.1 µM] | 3.2 | -22.1% | 0.0% | -22.1% | ?
COc1ccc(CCN(C)CC(O)COC(c2ccc(F)cc2)c2ccc(F)cc2)cc1OC (stereo not drawn) | 5.62µM* | 2.9 | i | -11.3% | -26.6% | ?
O=C(CN1CCCc2ccccc21)N/N=C/c1c(O)ccc2ccccc12 | ? | -98.3* | 11.2µM* | ? | ? | ?
COc1ccccc1/C=C/C(=O)OCC(=O)c1c(N)n(C)c(=O)n(C)c1=O | 0.891µM* | -21.7 | -16.1% | -1.8% | -14.5% | 17.6%
CN(C)S(=O)(=O)c1ccc(C(=O)Nc2ccc(-n3nncc3-c3ccccc3)cc2)cc1 | · | 6.1 | -0.3% | -18.8% | -9.8% | ?
CCN(CC(=O)NCc1ccc(Cl)cc1)C(=O)c1ccc2cc(OC)ccc2c1 | ? | -12.7 | i | 10.5% | -14.7% | ?
O=C(O)c1ccc(O)c2ncccc12 | · | 54.2 | · | 50.3% | · | ·
C=CCCCC=C(C)[C@H](OCc1ccc(OC)cc1)[C@H](CCC=C(C)C(N)=O)OC | 10.3%[14.2 µM] | · | · | · | · | ·
COCCCNCCOc1ccc(C(C)(C)c2ccccc2)cc1 | 16.4µM* | -24.8 | -23.3% | -17.5% | -18.7% | ?
O=[N+]([O-])c1ccc(O)c([N+](=O)[O-])c1 | · | ? | -2.6% | ? | ? | ·
COc1cc(NC(=O)c2c(Cl)cnn2C)c(OC)cc1Cl | -20.8%[46.1 µM] | -60.5* | i | -4.2% | 2.8% | -5.1%
Nc1ccccc1-c1ccc([N+](=O)[O-])cc1 | 5.62µM* | -25.5 | ? | -5.5% | -20.0% | ?
O=[N+]([O-])c1cnccc1Nc1cccc(F)c1 | ? | -10.7 | -3.8% | -7.2% | -16.3% | 3.7%
COc1ccc(N=Nc2cc(C)c(O)c(CN3CCCCC3)c2)cc1 | -26.4%[46.1 µM] | -15.9 | ? | 22.9% | -6.9%[7.34 µM] | 4.7%
N/C(=N\N=C\c1ccc(O)c(O)c1)c1nonc1N | · | 32.7 | · | 19.4% | · | ·
CCCC[C@@H](C(=O)O)[C@H](C)CC(=O)Nc1cccc(C(=O)O)c1 | 9.5% | · | · | · | · | ·
CCc1ccccc1NC(=O)CSc1ncc2c(n1)-c1ccccc1N(Cc1ccc(C)cc1)S2(=O)=O | · | -4.8 | -24.2% | -21.7% | -23.3% | -19.8%[46.1 µM]
Cc1ccc(C2=CN(CCC(=O)O)C(=O)C2)cc1 | · | 25.8 | · | · | · | ·
COc1ccc(Nc2nc(N)c3cc(OC)c(OC)cc3n2)cc1 | 11.2µM* | -35.9 | -15.7%[7.34 µM] | -0.6% | -8.8%[7.34 µM] | 18.6%[46.1 µM]
SMILES | MARV entry inh | HCMV inh | Vaccinia mCherry | FMDV antiviral | VACV Venus inh | LASV entry inh
Cc1ccc(NC(=O)C2(C)Cc3ccccc3C(=O)O2)c(C)c1 (stereo not drawn) | 6.4%[46.1 µM] | 19.7 | 1.7% | -20.4% | -1.8% | ?
CCN(CC)S(=O)(=O)c1cccc(NC(=O)COC(=O)c2[nH]c(C)c(C(C)=O)c2C)c1 | · | -85.0* | -28.1% | 11.2µM* | ? | ·
CCOC(=O)NN=C1C[C@@H](O)[C@@H](O)[C@@H]2[C@H]3C(=O)N(C4CCCCC4)C(=O)[C@@H]3CC[C@@H]12 | -24.9%[14.2 µM] | · | · | · | · | 12.6%[14.3 µM]
O=C(Nc1cccc(Br)c1)c1ccc(CN2CCc3ccccc3C2)cc1 | · | -27.7 | · | ? | · | ·
Cc1cc(Nc2nc3ccccc3nc2Cl)n(-c2ccccc2)n1 | ? | -90.0* | · | ? | · | ?
C[C@]1(c2cnc(Nc3ccccc3)s2)CCC(=O)O1 | -10.4%[46.1 µM] | · | · | · | · | ·
COc1ccc(-n2c(NCCN(C)C)nc3sc4c(c3c2=O)CCCCC4)cc1 | 23.1µM* | -106.9* | i | -28.7% | -22.8% | -19.4%
O=C1c2cccc3cc([N+](=O)[O-])cc(c23)C(=O)N1/N=C/c1ccc(O)cc1O | -16.9%[46.1 µM] | -78.5* | 124.9% | ? | 157.9% | ?
O=C(NN=C1C[C@@H](O)[C@H](O)[C@H]2[C@@H]3C(=O)N(Cc4ccc5c(c4)OCO5)C(=O)[C@@H]3CC[C@H]12)OCc1ccccc1 | -2.2%[14.2 µM] | · | · | · | · | ?
c1ccc2nc(-c3nc4ccccc4o3)ccc2c1 | ? | 20.1 | · | -92.9% | · | 2.31µM*
Fc1ccc(-c2cnn3c(-c4cccs4)ccnc23)cc1 | ? | 302.9 | -6.2% | -52.7% | -1.1% | 10µM*
CCc1ccccc1NC(=O)CSc1nc2ncccc2o1 | · | 11.0 | -9.8% | -5.8% | -20.3% | 13.6%[46.1 µM]
Cc1ccc(COC(=O)c2cc([N+](=O)[O-])ccc2N2CCOCC2)cc1 | · | -63.3* | · | · | · | ·
Cc1ccnc(Nc2nc(-c3ccccc3)cs2)c1 | · | 52.4 | · | -12.9% | · | ·
O=C(NC(=S)Nc1ccc(Cc2ccncc2)cc1)c1ccccc1F | ? | -99.2* | -16.9% | -20.3% | -26.7% | -50.7%
CCn1c(/C=C/Nc2ccccc2)[n+](CC)c2cc(Cl)c(Cl)cc21 | 12.6µM* | 1.2 | -11.0% | -18.3% | -23.4% | ?
CN1CCN(C(c2ccc(F)cc2)c2ccc3cccnc3c2O)CC1 (stereo not drawn) | · | · | · | -4.5% | · | ·
CCC(C)NC(=O)CCc1c(C)nc2cc(-c3ccc(OC)cc3OC)nn2c1C (stereo not drawn) | -21.1%[46.1 µM] | -3.1 | 7.9% | 17.5% | -6.2% | 2.0%[46.1 µM]
CC(C(=O)Nc1sc2c(c1C(=O)NCC1CCCO1)CCC2)N1C(=O)c2ccccc2C1=O (stereo not drawn) | ? | -100.2* | -19.0% | -27.0% | -10.8% | -8.6%
Cc1[nH]n2c(=O)cc(-c3ccccc3Cl)nc2c1-c1ccccc1 | -25.3%[46.1 µM] | -93.6* | ? | -22.7% | -29.2% | ?
Cc1cccc(N2CCN(C(=O)c3c(C)nn(Cc4ccccc4Cl)c3C)CC2)c1C | ? | ? | · | 35.5µM* | ? | ?
